Calls of active or inactive are those of the source. Rule for the calls: active = hit-call score of the fitted dose curve at least 0.9, where 1 is the maximum; inactive = score below 0.9.

A short description of the assay: ATG_AP_2_CIS: Attagene CIS-FACTORIAL HepG2 Assay for human Activator Protein 2 (AP-2) (AID 2282932). As to conditions: HepG2 AP-2 cis-reporter, Attagene transcription factor profiling; actives raise or lower the signal. Here is the method:
ATG_CIS is a cell-based, multiplexed-readout assay that uses HepG2, a human liver cell line, with measurements taken at 24 hours after chemical dosing in a 24-well plate.ATG_AP_2_CIS is one of 52 assay component(s) measured or calculated from the ATG_CIS assay. It is designed to make measurements of mRNA induction, a form of inducible reporter, as detected with fluorescence intensity signals by Reverse transcription polymerase chain reaction (RT-PCR) and Capillary electrophoresis technology.Data from the assay component ATG_AP_2_CIS was analyzed into 1 assay endpoint. This assay endpoint, ATG_AP_2_CIS, was analyzed with bidirectional fitting relative to DMSO as the negative control and baseline of activity. Using a type of inducible reporter, measures of mRNA for gain or loss-of-signal activity can be used to understand the reporter gene at the transcription factor-level as they relate to the gene TFAP2A and TFAP2B and TFAP2D. Furthermore, this assay endpoint can be referred to as a primary readout, because this assay has produced multiple assay endpoints where this one serves a reporter gene function. To generalize the intended target to other relatable targets, this assay endpoint is annotated to the dna binding intended target family, where the subfamily is basic helix-turn-helix leucine zipper.
Human liver HepG2 cells are transiently transfected with multiple reporter transcription units (MRTUs) in 6-well plates using FuGene 6 reagent (Roche; 3 ml FuGene/1 mg DNA). The MRTU constructs are regulated by a cis-regulating element (promoter). […] A major difference between the CIS and TRANS system is that in CIS activities of endogenous TFs are measured, whereas the TRANS assay evaluates changes in activities of exogenous, chimeric NR-Gal4 proteins. […] At the end of 24 hour incubation, total RNA was isolated using TriZol reagent (Invitrogen). The isolated RNA is then reverse-transcribed using oligo(dT) primer and Mo-MLV reverse transcriptase (Invitrogen) with DNAse I (Ambion) treatment for 30 min. The one-tenth of the produced cDNA was amplified by PCR using Taq DNA polymerase (Invitrogen) and two reporter sequence-specific primers. The PCR products were fluorescently labeled by primer extension with 6-arboxyfluorescein (6-FAM) 5'-labeled reporter sequence-specific primer (2 min at 95 C, 20 s at 68 C and 10 min at 72 C) and these products were digested with 5U of HpaI (New England Biolabs) for 2h at 37 C. The fragments were purified using Qiaquick PCR columns (Qiagen), analyzed on an ABI 3130xL genetic analyzer (Applied Biosystems) with peak positions identified by using a set of X-rhodamine (ROX)-labeled MapMarker1000 molecular weight standards (BioVentures). The raw capillary electrophoresis data was processed using Attagraph software (Attagene).
In the case of `COCCOCCO`, the molecule was called inactive.

`ClC(Cl)(Cl)c1ccccc1`: the outcome was inactive.

On to `CCCCc1ccc(O)cc1`, for which the molecule was called inactive.

Consider `CC(=O)c1ccc(-c2ccccc2)cc1`, for which the outcome was inactive.

With `CC(C)(C)c1ccc(O)cc1`, the result was inactive.

`CCNc1nc(Cl)nc(NC(C)(C)C)n1`: the result was inactive.

Regarding `O=S(=O)(c1ccc(O)cc1)c1ccc(O)cc1`, the result was inactive.

As to `c1ccc2c(c1)Nc1ccccc1S2`, the outcome was inactive.

On to `OCC(F)(F)OC(F)(F)C(F)(F)OC(F)(F)C(F)(F)OC(F)(F)F`, for which the molecule was classed as inactive.

Turning to `O=P1(N(CCCl)CCCl)NCCCO1` (stereo not given), the outcome was inactive.

For the molecule `CC(C)(C)N(NC(=O)c1ccc(Cl)cc1)C(=O)c1ccccc1`, the call was inactive.

On to `C=C(C)C(=O)OCC1CO1` (stereo not given), for which the result was inactive.

Take `O=P(Oc1ccccc1)(Oc1ccccc1)Oc1ccccc1`: the outcome was inactive.

Consider `Oc1ccc(I)cc1`, for which the call was inactive.

Consider `CCN(CC)C1CCCCC1`, for which the molecule was classed as inactive.

In the case of `c1ccc(OP(Oc2ccccc2)Oc2ccccc2)cc1`, the outcome was inactive.

On to `[N-]=[N+]=[N-]`, for which the call was inactive.

With `Cc1ccc(C(=O)Cl)cc1`, the molecule was called inactive.

Regarding `O=C(O)C1C(C(=O)O)C2(Cl)C(Cl)=C(Cl)C1(Cl)C2(Cl)Cl` (stereo not given), the call was inactive.

`C=CC(=O)OCC(F)(F)C(F)F`: the outcome was inactive.

On to `CC(C)Nc1ccc(Nc2ccccc2)cc1`, for which the molecule was classed as inactive.

For `CCOP(=S)(OCC)SCS(=O)(=O)CC`, the result was inactive.

On to `O=[N+]([O-])c1ccc(Cl)c(Cl)c1`, for which the molecule was classed as inactive.

For `COC(N)=O`, the result was inactive.

Consider `Clc1ccc(Oc2ccccc2)cc1`, for which the call was inactive.

As to `CC(=O)CCc1ccc2c(c1)OCO2`, the molecule was classed as inactive.

On to `O=C(O)C(F)(OC(F)(F)C(F)(F)C(F)(F)F)C(F)(F)F` (stereo not given), for which the molecule was called inactive.

On to `ClC(Cl)=C(c1ccc(Cl)cc1)c1ccccc1Cl`, for which the molecule was classed as inactive.

Turning to `Cc1c([N+](=O)[O-])cc2c(c1[N+](=O)[O-])C(C)(C)CC2(C)C`, the molecule was classed as inactive.

Turning to `CC(Cl)CN(C)C` (stereo not given), the molecule was called inactive.

Turning to `CCCCN(CC)C(=O)SCCC`, the call was inactive.

`COP(N)(=S)OC`: the molecule was classed as inactive.

For the molecule `CCOP(=S)(OCC)SCn1nnc2ccccc2c1=O`, the call was inactive.

As for `CNC(=O)Oc1ccc(N(C)C)c(C)c1`, the call was inactive.

For the molecule `N#C/C=C/c1ccccc1`, the outcome was inactive.

Regarding `Nc1ccc(Sc2ccc(N)cc2)cc1`, the molecule was called inactive.

In the case of `CCOP(=S)(OCC)SCSc1ccc(Cl)cc1`, the molecule was classed as inactive.

For `ClC(Cl)c1ccccc1`, the molecule was called inactive.

In the case of `CC1(C)CN=C(NN=C(/C=C/c2ccc(C(F)(F)F)cc2)/C=C/c2ccc(C(F)(F)F)cc2)NC1`, the molecule was classed as inactive.

Turning to `CC(Cc1ccc(OCC(=O)O)cc1)NCC(O)c1csc(C(F)(F)F)n1` (stereo not given), the molecule was classed as inactive.

Source of the values: PubChem BioAssay (EPA / NIEHS).
